How the values were obtained:
Assay type in all cases: functional
[1] = biological target: Solute carrier family 2, facilitated glucose transporter member 1 (Homo sapiens) (UniProt P11166); test: ST_JUDE_LEISH: Cytotoxicity at 2uM final concentration against transgenic Leishmania Mexicana promastigotes LmGLUT1 that are glucose transport deficient and complemented with the human glucose transporter GLUT1. Activity is measured by DNA content using SYBR green in vitro
[2] = biological target: Hexose transporter 1 (Plasmodium falciparum) (UniProt O97467); test: ST_JUDE_LEISH: Cytotoxicity at 2uM final concentration against transgenic Leishmania Mexicana promastigotes LmPfHT that are glucose transport deficient and complemented with the Plasmodium falciparum hexose transporter. Activity is measured by DNA content using SYBR green in vitro
[3] = biological target: Glucose transporter (Leishmania mexicana) (UniProt O61059); test: ST_JUDE_LEISH: Cytotoxicity at 2uM final concentration against transgenic Leishmania Mexicana promastigotes LmGT2 that are glucose transport deficient and complemented with the L. Mexicana glucose transporter 2. Activity is measured by DNA content using SYBR green in vitro

Sequence of Solute carrier family 2, facilitated glucose transporter member 1 (Homo sapiens) (P11166 whole entry): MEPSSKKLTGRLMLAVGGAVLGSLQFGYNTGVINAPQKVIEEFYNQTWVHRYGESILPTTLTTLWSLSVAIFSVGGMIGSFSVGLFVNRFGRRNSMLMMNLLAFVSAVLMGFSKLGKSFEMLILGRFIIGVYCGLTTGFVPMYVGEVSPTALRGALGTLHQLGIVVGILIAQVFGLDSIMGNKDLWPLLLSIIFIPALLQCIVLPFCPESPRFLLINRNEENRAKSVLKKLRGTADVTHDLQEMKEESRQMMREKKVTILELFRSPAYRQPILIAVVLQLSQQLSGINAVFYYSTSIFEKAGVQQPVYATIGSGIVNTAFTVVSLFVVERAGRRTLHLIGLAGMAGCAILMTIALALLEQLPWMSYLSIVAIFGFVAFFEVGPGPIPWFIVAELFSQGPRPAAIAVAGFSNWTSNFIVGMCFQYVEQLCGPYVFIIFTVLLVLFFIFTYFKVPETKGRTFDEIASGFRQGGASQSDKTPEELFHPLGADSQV

`N#Cc1ccc2c(c1)CCN(CCC1CCC(NC(=O)c3cc4cccc(Cl)c4[nH]3)CC1)CC2` (stereo unspecified) was tested, and the inhibition [1] was 15.5%, the inhibition [2] was 11.7% and the inhibition [3] was 9.05%.
`O=C(NC1CC1)c1cnc(N2CCC(Oc3ccc(Cl)cc3)CC2)c(Cl)c1` was tested, and the inhibition [1] was 5.36%, the inhibition [2] was 2.7% and the inhibition [3] was 0.49%.
In the case of `CN(CCCN(C)c1cc(NC(=O)c2ccc(F)cc2)ccn1)Cc1cccc(F)c1`, the inhibition [1] is reported as 5%, the inhibition [2] is reported as 5.98% and the inhibition [3] is reported as 4.86%.
For `N=c1sc2ccccc2n1CC(O)c1ccc(Cl)c(Cl)c1` (stereo unspecified), the inhibition [1] was -1.41%, the inhibition [2] was 1.26% and the inhibition [3] was 0.57%.
Work on `Clc1ccc(CNc2ccnc(NCCc3coc4ccccc34)n2)c(Cl)c1` yielded an inhibition [1] of 5.99%, an inhibition [2] of 6.11% and an inhibition [3] of 0.66%.
For `CCOC(=O)c1ccc(NC(=O)Nc2cccc(-c3cccc(-c4nc5cccc(C)c5[nH]4)c3)c2)cc1`, the inhibition [1] was 2.35%, the inhibition [2] was 3.22% and the inhibition [3] was 1.01%.
Work on `CCOC(=O)c1c(C)n(-c2ccccc2)c2ccc(OC(=O)c3ccc(S(=O)(=O)N(CC)CC)cc3)cc12` yielded an inhibition [1] of 4.6%, an inhibition [2] of 5.12% and an inhibition [3] of 5.12%.
In the case of `C=CCOC(=O)N1CCC(CNCc2cccc(-c3ccc(-c4nc5cccc(C)c5[nH]4)cc3)c2)C1` (stereo unspecified), the inhibition [1] is reported as 6.3%, the inhibition [2] is reported as 8.62% and the inhibition [3] is reported as 9.02%.
Molecule `N=C(NCCc1ccc(Cl)cc1)c1ccc(Cl)c(Cl)c1` has an inhibition [1] of 2%, an inhibition [2] of 2.64% and an inhibition [3] of 1.15%.
With `Cc1c(F)cc(C(=O)NC2CC2)cc1-c1ccc2c(c1)c(C)nn2S(=O)(=O)c1cccs1` the inhibition [1] was 4.6%, the inhibition [2] was 3.16% and the inhibition [3] was 2.8%.
`CCCn1c(Sc2ccc(C#N)c([N+](=O)[O-])c2)nnc1-c1ccc(N(C)C)cc1` gave an inhibition [1] of 5.64%, an inhibition [2] of 4.8% and an inhibition [3] of 3.14%.
With `COc1cc2nc(C)nc(Nc3ccc(Cc4ccccc4)cc3)c2cc1OC` the inhibition [1] was 4.72%, the inhibition [2] was 5.93% and the inhibition [3] was 3.99%.
With `CCNc1cc(C(=O)N[C@@H](Cc2cc(F)cc(F)c2)[C@H](O)CNCc2cccc(C(F)(F)F)c2)cc(N2CCCCS2(=O)=O)c1` the inhibition [1] was -0.07%, the inhibition [2] was -0.7% and the inhibition [3] was -1.62%.
`CCCCc1ccccc1NS(=O)(=O)c1ccc(OC)c(N2CCNCC2)c1` showed an inhibition [1] of -0.96%, an inhibition [2] of -3.65% and an inhibition [3] of -2.27%.
`CN(C)c1ccc(-c2ccc(C(=O)NC3CCN(Cc4cccc(C(F)(F)F)c4)CC3)s2)cc1` was tested, and the inhibition [1] was 4.91%, the inhibition [2] was 6.03% and the inhibition [3] was 3.55%.
`Nc1nc(N)c2c(n1)CCC(c1ccccc1)C2` (stereo unspecified) gave an inhibition [1] of 2.39%, an inhibition [2] of 1.07% and an inhibition [3] of 1.39%.
With `O=C(NCC1CCN(Cc2cccc(C(F)(F)F)c2)C1)c1cc(-c2cccc(C(F)(F)F)c2)cs1` (stereo unspecified) the inhibition [1] was 3.9%, the inhibition [2] was 2.69% and the inhibition [3] was 5.94%.
Molecule `Cc1nc2c(Nc3nc(-c4ccncc4)cs3)ncnc2n1-c1ccccc1Cl` has an inhibition [1] of 45.1%, an inhibition [2] of 38.8% and an inhibition [3] of 13.4%.
In the case of `O=[N+]([O-])c1cccc(Nc2cncc(-c3ccc(CO)cc3)c2)c1`, the inhibition [1] is reported as 2.04%, the inhibition [2] is reported as 0.66% and the inhibition [3] is reported as 0.83%.
In the case of `Cc1ccc(CNc2cc(C(F)(F)F)nc(-c3ccc(S(C)(=O)=O)cc3)n2)cc1`, the inhibition [1] is reported as 9.86%, the inhibition [2] is reported as 11.2% and the inhibition [3] is reported as 9.59%.
In the case of `CC(C)C(=O)NC(NC(=S)Nc1ccc(Br)cc1)C(Cl)(Cl)Cl` (stereo unspecified), the inhibition [1] is reported as -2.18%, the inhibition [2] is reported as 2.18% and the inhibition [3] is reported as -0.89%.
Molecule `NCC1CCCN1Cc1cccc(-c2ccc(-c3nc4ccccc4[nH]3)s2)c1` (stereo unspecified) has an inhibition [1] of 9.15%, an inhibition [2] of 8.03% and an inhibition [3] of 7.51%.
`COc1cc(C(=O)N2C(c3nccs3)C(C(=O)N(OC)C(C)c3ccccc3)CC2(CC(C)C)C(=O)OC(C)(C)C)ccc1C(C)(C)C` (stereo unspecified) gave an inhibition [1] of 4.49%, an inhibition [2] of 3.71% and an inhibition [3] of 1.29%.
Work on `COc1cccc(Nc2nc(C)cc(NCc3ccc(-n4ccnc4)cc3)n2)c1` yielded an inhibition [1] of 4.08%, an inhibition [2] of 13.7% and an inhibition [3] of 8.06%.
With `O=C(/C=C/c1c[nH]c2ccccc12)NCCCCCN1CCC(c2c[nH]c3ccccc23)CC1` the inhibition [1] was 3%, the inhibition [2] was 1.49% and the inhibition [3] was 1%.
`CN(C)c1ccc(C(c2ccc(N(C)C)cc2)c2cc([N+](=O)[O-])ccc2Cl)cc1` was tested, and the inhibition [1] was 0.57%, the inhibition [2] was 0.82% and the inhibition [3] was -3.09%.
For `N#Cc1ccc(-c2ccc(C(=O)NCCCCN3CCC(n4cnc5ccccc54)CC3)cc2)cc1`, the inhibition [1] was 3.46%, the inhibition [2] was 3.72% and the inhibition [3] was 5.28%.
`O=C1OC2(CN1CC1CCN(Cc3ccc(O)c(Cl)c3)CC1)c1ccccc1-c1ccccc12` gave an inhibition [1] of 8.04%, an inhibition [2] of 6.3% and an inhibition [3] of 3.94%.
In the case of `COc1ccc(NC(=O)CCNc2cc(C)nc(NCCc3ccccc3)n2)cc1`, the inhibition [1] is reported as 4.71%, the inhibition [2] is reported as 4.04% and the inhibition [3] is reported as 2.42%.
With `O=C(Nc1ccc(C(F)(F)F)cc1)N[C@H]1CCN(CCCCCNC(=O)C2CC2c2ccc(Cl)c(Cl)c2)C1` (stereo partly specified) the inhibition [1] was 3.36%, the inhibition [2] was 2.73% and the inhibition [3] was 2.17%.
`O=C(Nc1ccc(Cl)cc1C(=O)Nc1ccncc1)c1ccc(Cl)cc1Cl` gave an inhibition [1] of 6.71%, an inhibition [2] of 5.88% and an inhibition [3] of 5.53%.
`Cc1cccc2nc(-c3cccc(-c4ccc(NC(=O)Nc5cccc(C#N)c5)cc4)c3)[nH]c12` gave an inhibition [1] of 2.14%, an inhibition [2] of 2.03% and an inhibition [3] of -1.2%.

From ChEMBL document CHEMBL3433997, “St. Jude Leishmania screening dataset” (2016)
